Experimental data reported in PubChem BioAssay AID2729 (National Center for Advancing Translational Sciences (NCATS), 2010).
The other results are listed elsewhere or left out. Records with an inconclusive call do not appear. A number with no mark means an inactive call. Calls follow the shape of the dose curve; as a rule, active = well fitted inhibition curve with a large enough effect; inconclusive = small, poorly fitted or top-dose-only effect, or effect the other way; inactive = flat fitted curve, though single readings scatter.

Assay: High Content Assay for Compounds that inhibit the Assembly of the Perinucleolar Compartment: WI-38 Cytotoxicity
Conditions: WI-38 normal lung fibroblasts, ATPLite luminescence ATP viability, 24 h; series mostly up to 46.1 µM; activity change, negative = cytotoxicity: at the top concentration
Excerpt: High Content Assay for Compounds that inhibit the Assembly of the Perinucleolar Compartment
NIH Chemical Genomics Center [NCGC]
NIH Molecular Libraries Probe Centers Network [MLPCN]
Assay Submitter (PI): Sui Huang, Northwestern University, Feinberg School of Medicine, Cell and Molecular Biology, Chicago, Illinois.
The perinucleolar compartment (PNC) is a non-membrane-bound nuclear subdomain that is associated with but structurally distinct from the nucleolus. The PNC is a heritable trait, in which the number of PNCs per cell in daughter cells often mimics that of their mother cells. The PNC is heterogeneous in shape, is stable through interphase, disassembles during mitosis, and reassembles in early G1. The PNC is concentrated with newly synthesized RNA polymerase III (pol III) RNAs (MRP RNA, RNAse P H1 RNA, hY RNAs[hY1, 2, 5], Alu RNA, and SRP [7SL] RNA) and RNA binding proteins (nucleolin, PTB, CUG-BP, KSRP, Raver1, Raver2, and Rod).
Extensive in vitro studies have shown that the PNC is unique to tumor cells and preferentially forms in tumor cells derived from solid tissues. Examination of cancer cell lines from various origins and malignant capacities has shown that PNC prevalence correlates with the malignancy of tumors and has the potential to be developed as a pan-cancer prognostic marker.
Although the PNC is associated with a DNA locus and a handful of components have been identified, much remains to be investigated regarding the structure and function of the PNC and its mechanistic link to cancer. We have previously shown that PNC prevalence reduction is a valid strategy to identify compounds that can be used to study the structure and function of the PNC. It is necessary, however, to create a screening platform that is able to test a large number of compounds in an automated fashion. Here we report the development and robustness of an automated whole-cell phenotypic image-based screening assay that is capable of identifying such compounds.
We conducted a followup assay to measure the effect of the lead candidates on cell health in a non-metastatic line, WI-38, by measuring ATP levels (ATPLite).
1. Cells at a density of 75-90% confluency in T175 flasks were harvested using 7 ml TrypLE Express cell dissociation reagent. After dissociation (5 minutes room temperature incubation) 10 ml of complete media was added to the TrypLE/cell suspension. The liquid was transferred to a 50 ml Conical tube and cells were pelleted at 1000 RPM for 5 min. Supernatant was removed and cells were resuspended to a final density of 150-200 cells/ul in complete media.
2. Cells were plated in 5 ul volume (2000 cells/well) into 1536 well White solid bottom plates and allowed to recover and adhere at 37 C in a humidified 5% CO2 incubator for 4 hours.
3. After 4 hour incubation, compound libraries (23 nl of 12.5 uM in columns 5-48) were transferred to the plates in duplicate using a 1536 well pintool. Camptothecin positive control (59 uM final) was added to column 2 and 1:3 dilutions of camptothecin was added to column 3. DMSO negative controls were present in columns 1 and 4.
4. After a 24 hour incubation in the 37 C incubator, all wells were treated with 3 ul of ATPLite reagent using a multidrop combi dispenser (ThermoFisher). Bubbles that formed during dispensing were removed by spinning the plates for 1 minutre at 1500 RPM on a table top centrifuge.
5. Luminescencent signal was detected on a Viewlux CCD based imager (PerkinElmer) with a clear filter and a 30 second integration time.
The WI-38 normal human fetal lung fibroblast cell line was provided by Sui Huang of Northwestern University. The media and cell culture reagents were purchased from Invitrogen (Carlsbad, CA), ATPLite came from PerkinElmer.

Structure (SMILES) | activity change, negative = cytotoxicity [%]
CCOC(=O)c1c(-c2cccc(C)c2)csc1NC(=O)c1c(-c2ccccc2)noc1C | -12.3
COC(=O)C1=C(C)N(c2ccc(Br)cc2)C(=O)/C1=C\c1ccco1 | -2.42
N=c1c2c(-c3ccccc3)c(-c3ccccc3)n(Cc3ccccc3)c2ncn1CCCO | -13.3
Cn1c2ccccc2c(=O)c2c(=O)n(Cc3ccco3)c(COc3ccccc3)nc21 | -2.37
CC1(c2cccc([N+](=O)[O-])c2)CC(C)(C)N(C(=O)c2ccccc2)c2ccccc21 (stereo unspecified) | 7.08
COC(=O)c1ccc(CSc2ccccc2C)o1 | 16.6
